SMILES strings stand for the structures. “And” between values parts separate entries of the source, which are not always exact repeats. Equal values may be shown once. The source made the active and inactive calls. No rule for the calls is given here.

The term inhibition denotes the relative decrease from the control value, in per cent.

The assay deals with Botulinum neurotoxin type F light chain protease (Clostridium botulinum). In words: Clostridium botulinum type F light chain protease inhibitors, microsphere substrate cleavage, validation (AID 588459). Conditions: multiplex microsphere protease substrate cleavage assay, flow cytometry; at 10 µM; stronger effect = higher value. A general note: In flow cytometry, cells or beads pass a laser one at a time.
For `CCCOc1ccc(-c2cc(C(=O)NCC3CCCO3)c3ccccc3n2)cc1` (centres undefined), the inhibition was -0.2% (inactive).
For the compound `CCCCCCCC(=O)OCC(=O)[C@@]1(O)CC[C@H]2[C@@H]3CCC4=CC(=O)CC[C@]4(C)[C@H]3[C@@H](O)C[C@@]21C`, the inhibition was -3.8% (inactive).
Turning to `COCCCC/C(=N\OCCN)c1ccc(C(F)(F)F)cc1`, the inhibition is -1.3% (inactive).
With `O=C(Oc1cccccc1=O)c1ccccc1` the figure was 1.1% (inactive).
As for `CCC(C(=O)OCCN(CC)CC)c1ccccc1` (centres undefined), the figure is 2.4% (inactive); as for `Cc1ccccc1-c1coc2cc(O)ccc2c1=O`, -3.4% (inactive).
As for `C[C@H](CCC(=O)O)[C@H]1CC[C@H]2[C@@H]3C(=O)C[C@@H]4CC(=O)CC[C@]4(C)[C@H]3CC(=O)[C@]12C`, the figure is -1.4% (inactive); as for `CCC12CN3CC(CC)(CN(C1)C31C(=O)N(C)c3ccc(C)cc31)C2=O` (centres undefined), -1.6% (inactive).
`Cc1ccc(C2CC(c3cccs3)=NN2C(=O)c2ccco2)o1` (centres undefined): the inhibition was -0.5% (inactive).
As for `Nc1cccc2nc3ccccc3cc12`, the figure is 4% (inactive); as for `CN1CCC(=C2c3ccccc3CC(=O)c3sccc32)CC1`, 8% (inactive).
`Cc1ccccc1C(OCCN(C)C)c1ccccc1` (centres undefined): the inhibition was 1.2% (inactive).
In the case of `C[N+]12CCC(CC1)C(OC(=O)C(O)(c1ccccc1)c1ccccc1)C2` (centres undefined), the inhibition was 1% (inactive).
With `CC(C)NC[C@@H](O)c1ccc(O)c(O)c1` the figure was -3.7% (inactive).
Take `CN(C)C(=O)Oc1cccc([N+](C)(C)C)c1`: the inhibition was 0.7% (inactive) and -1.3% (inactive).
Turning to `COc1cc2c(cc1OC)C(c1ccc(-c3cc(Cl)ccc3Cl)o1)=NCC2`, the inhibition was 0.4% (inactive).
As for `COc1cccc(N2CC34C=CC(O3)C(C(=O)O)C4C2=O)c1` (centres undefined), the figure is 3.9% (inactive); as for `O=c1cc(Cn2ccnc2)c2cc3c(cc2o1)CCC3`, 1.9% (inactive); as for `CN(C)C(=O)C(CCN1CCC(O)(c2ccc(Cl)cc2)CC1)(c1ccccc1)c1ccccc1`, -1.4% (inactive).
`COc1cccc(/C=C/C(=O)c2c(O)cc(C)oc2=O)c1O`: the inhibition is 7% (inactive).
As for `COc1ccc(-c2coc3cc(O)cc(O)c3c2=O)cc1`, the figure is 0.3% (inactive).
Take `CCN1C(=O)C(CC(=O)Nc2ccc(OC)cc2)N(CCc2ccc(F)cc2)C1=S` (centres undefined): the inhibition is 0.2% (inactive).
Turning to `Nc1nc2c(ncn2COC(CO)CO)c(=O)[nH]1`, the inhibition is -0.4% (inactive).
With `CCOC(=O)[C@H](CCc1ccccc1)N[C@@H](C)C(=O)N1CCC[C@H]1C(=O)O` the figure was 3.5% (inactive).
Turning to `CC(=O)O[C@H]1C(=O)[C@@]2(C)[C@H]([C@H](OC(=O)c3ccccc3)[C@]3(O)C[C@H](OC(=O)[C@H](O)C(NC(=O)c4ccccc4)c4ccccc4)C(C)=C1C3(C)C)[C@]1(OC(C)=O)CO[C@@H]1C[C@@H]2O` (some centres undefined), the inhibition was 1.1% (inactive).
With `CC1=C/C(=N\N=C2\NC(=O)C(CC(=O)Nc3ccccc3F)S2)CC(C)(C)C1` (centres undefined) the figure was -1.1% (inactive).
As for `CC1(C)CC(O)(CNCc2ccc3c(c2)OCO3)CCO1` (centres undefined), the figure is -3.2% (inactive).
In the case of `COc1ccc(C2C3CCCCC3(O)CCN2C(=O)c2cccs2)cc1` (centres undefined), the inhibition was 2.8% (inactive).
As for `Cc1coc2cc3oc(=O)c(CCC(=O)O)c(C)c3cc12`, the figure is 3.6% (inactive).
As for `COc1ccc(C2C3=C(CC(C)(C)CC3=O)N(C)C3=C2C(=O)CC(C)(C)C3)cc1`, the figure is 2% (inactive).
As for `Cc1oc2cc(O)ccc2c(=O)c1Oc1ccccc1Br`, the figure is -1.1% (inactive); as for `COc1ccc(C(=O)CCN2CCc3cc(OC)c(OC)cc3C2)cc1`, -2.2% (inactive).
As to `Cc1ccc(C(=O)N2CC3(C(C)C)CN(C(=O)c4ccc(C)cc4)CC(C(C)C)(C2)C3=O)cc1`, the inhibition was 5% (inactive).
As for `CCCCC[C@H](O)/C=C/[C@@H]1[C@@H](C/C=C\CCCC(=O)O)[C@H]2CO[C@@H]1C2`, the figure is 0.5% (inactive); as for `CCOC(=O)[C@H]1O[C@@H]1C(=O)N[C@@H](CC(C)C)C(=O)NCCC(C)C`, 1.7% (inactive); as for `OCCN1CCN(CCCN2c3ccccc3Sc3ccc(C(F)(F)F)cc32)CC1`, -3.2% (inactive).
As for `NC(CO)C(=O)NNCc1ccc(O)c(O)c1O` (centres undefined), the figure is -15.8% (inactive); as for `CC1(C)S[C@@H]2[C@H](NC(=O)[C@H](N)c3ccccc3)C(=O)N2[C@H]1C(=O)O`, 2.6% (inactive) and -3.6% (inactive); as for `CNc1c2c(nn1C)CCCC2`, 0.6% (inactive).

The values are drawn from PubChem BioAssay.
